Data taken from PubChem BioAssay (Tox21).
“And” between values parts separate entries of the source, which are not always exact repeats. Identical values can stand only once. Records with an inconclusive call do not appear. A call without a number means that no potency is given here. The source made the active and inactive calls. The call rests on the fitted dose curve; in most records, active means well fitted cell-killing curve with a large enough effect in the repeat runs; inconclusive means weak or mixed curves, or effect the other way; inactive means no such curve, though single readings can be large or run the other way.

Assay: qHTS assay to identify small molecule antagonists of the progesterone receptor (PR) signaling pathway - cell viability counter screen (AID 1346798); further: nearly all actives have a fitted effect of over 50% in size
Conditions: PR-UAS-bla HEK293T viability, CellTiter-Glo luminescence, 16 h; series mostly up to 92.4 µM
From the text: National Center for Advancing Translational Sciences [NCATS]
NIH Chemical Genomics Center [NCGC]
U.S. Environmental Protection Agency [EPA]
National Institutes of Environmental Health Sciences [NIEHS]
National Toxicology Program [NTP]
U.S. Food and Drug Administration [FDA]
Progesterone receptor (PR), a nuclear hormone receptor, plays an important role in development, metabolic homeostasis and reproduction. It is activated by the steroid hormone progesterone. Endocrine disrupting chemicals (EDCs) and their interactions with steroid hormone receptors like PR causes disruption of normal endocrine function. To identify the compounds that inhibit PR signaling, a PR-UAS-bla GripTite cell line i.e. PR-UAS-bla HEK293T (Invitrogen, Carlsbad, CA, USA) containing a beta-lactamase reporter gene under the control of an UAS response element was used to screen Tox21 10K compound library. The cytotoxicity of the Tox21 compound library against the PR-bla cell line was tested in parallel by measuring the cell viability using CellTiter-Glo assay in the same wells.
Tox21 Assay Protocol Summary:
PR-UAS-bla HEK293T cells were dispensed at 3,000 cells/4 uL of assay medium containing 2% charcoal stripped FBS per well into black wall/clear-bottom 1536-well plates using a Multidrop Combi (ThermoFisher Scientific, Waltham, MA) dispenser. After the assay plates were incubated at a 37C and 5% CO2 for 4 hr, 23 nL of compounds dissolved in DMSO, positive controls or DMSO only was transferred to the assay plate by a Pintool station (Kalypsys, San Diego, CA), followed by addition of 1 uL of R5020 in assay medium using a Flying Reagent Dispenser (FRD, Aurora Discovery, San Diego, CA). The plates were incubated at 37C and 5% CO2 for 16 hr. Then 1 uL of LiveBLAzer B/G FRET substrate was added using a Flying Reagent Dispenser, the plates were incubated at room temperature for 2 hours, and fluorescence intensity was measured by an Envision plate reader (PerkinElmer, Shelton, CT). For cell viability readout that measures cytotoxicity, 4 uL/well of CellTiter-Glo reagent was added into the assay plates using a FRD. After 30 min incubation at room temperature, the luminescence intensity in the plates was measured using a ViewLux (PerkinElmer) plate reader.
Potency means the concentration at half of the fitted maximal effect.

Row | SMILES | Potency
1 | CC(=O)O | inactive
2 | Cc1cc(-c2ccc(N)c(C)c2)ccc1N | inactive
3 | CCn1cc[n+](C)c1C | inactive
4 | CC[N+]1(C)CCCC1 | inactive
5 | CCCC[n+]1ccccc1 | inactive
6 | O=c1nc(O)n(Cl)c(=O)n1Cl | inactive
7 | CCCC[N+]1(C)CCCC1 | inactive
8 | CCCCCCn1cc[n+](C)c1 | inactive
9 | CC(Cl)(Cl)C(=O)O | inactive
10 | CCC(=O)C(CC(C)N(C)C)(c1ccccc1)c1ccccc1 (stereo not given) | 54.7 µM (active)
11 | CC[N+](CC)(CC)CC | inactive
12 | CCC[N+]1(C)CCCCC1 | inactive
13 | C1CCC(NC2CCCCC2)CC1 | inactive
14 | C=CCOC(Cn1ccnc1)c1ccc(Cl)cc1Cl (stereo not given) | 24.4 µM (active) and 15.4 µM (active) and 11.9 µM (active)
15 | Cc1cc(Cl)ccc1OCC(=O)O | inactive
16 | CCCC[n+]1ccccc1C | inactive
17 | O=C(O)C(Cl)Cl | inactive
18 | CCCCCC[n+]1ccccc1 | inactive
19 | CCCCn1cc[n+](C)c1C | inactive
20 | CC(=O)[O][Hg][c]1ccccc1 | 4.81 µM (active) and 3.86 µM (active) and 5.31 µM (active)

Row | SMILES | Potency
21 | CCCCCCCCCCCCOS(=O)(=O)O | inactive
22 | O=S(=O)(O)O | inactive
23 | CCCCCCCCCCn1cc[n+](C)c1 | inactive
24 | O=C(O)CCl | inactive
25 | N#CS | inactive
26 | O=C(O)CC(O)(CC(=O)O)C(=O)O | inactive
27 | Oc1ccccc1-c1ccccc1 | inactive
28 | CN(C)[C@@H]1C(=O)C(C(N)=O)=C(O)[C@@]2(O)C(=O)C3=C(O)c4c(O)cccc4[C@@](C)(O)[C@H]3[C@H](O)[C@@H]12 | inactive
29 | CCC[N+]1(C)CCCC1 | inactive
30 | O=C(O)C(Cl)(Cl)Cl | inactive
31 | Nc1ccc(Cl)cc1 | inactive
32 | O=C(O)COc1ccc(Cl)cc1Cl | inactive
33 | O=C(O)c1nc(Cl)ccc1Cl | inactive
34 | OCCOc1ccccc1 | inactive
35 | COCC(=O)N(c1c(C)cccc1C)C(C)C(=O)OC (stereo not given) | inactive
36 | CCCC[n+]1cccc(C)c1 | inactive
37 | COP(=O)(OC)OC=C(Cl)Cl | inactive
38 | CNC | inactive
39 | Nc1ccccc1 | inactive
40 | CCCn1cc[n+](C)c1 | inactive
